The results in this text go back to PubChem BioAssay AID504333 (National Center for Advancing Translational Sciences (NCATS), 2011).

Among all 360,000 compounds or so, about 16,000 (4.4%) were called active. Another 9% or so got no clear call; they are omitted. The sample holds actives, similar compounds and a random draw of the others, so the mix is not that of the screen. Values without a mark were called inactive. Calls follow the shape of the dose curve; as a rule, active = well fitted inhibition curve with a large enough effect; inconclusive = small, poorly fitted or top-dose-only effect; inactive = no such curve, though single readings can be large or run the other way.
% is scaled to controls: 0 for no effect and ±100 for the full control effect; potency is read from the fitted curve at half-maximal effect.

The target in the assay is Bromodomain adjacent to zinc finger domain protein 2B (Homo sapiens) (UniProt Q9UIF8). As to the kind of experiment: qHTS Assay for Inhibitors of BAZ2B. Also: nearly all actives have a fitted effect of over 60% in size. The note with it: AlphaScreen BAZ2B-H3K14Ac peptide displacement; series mostly up to 114 µM; activity change, negative = inhibition: at the top concentration. The procedure, abridged: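 Protein-peptide AlphaScreen: BAZ2B 50 nM, b-H3K14Ac 50 nM, 1x PBS pH 7.4 + 0.01% Tween-20. Preincubation 30 min RT; cpd 30 min RT (top 110 uM); beads 20 min RT, light-protected.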
Chain of Bromodomain adjacent to zinc finger domain protein 2B (Homo sapiens) (Q9UIF8 whole entry, looked up, the tested form may be a part): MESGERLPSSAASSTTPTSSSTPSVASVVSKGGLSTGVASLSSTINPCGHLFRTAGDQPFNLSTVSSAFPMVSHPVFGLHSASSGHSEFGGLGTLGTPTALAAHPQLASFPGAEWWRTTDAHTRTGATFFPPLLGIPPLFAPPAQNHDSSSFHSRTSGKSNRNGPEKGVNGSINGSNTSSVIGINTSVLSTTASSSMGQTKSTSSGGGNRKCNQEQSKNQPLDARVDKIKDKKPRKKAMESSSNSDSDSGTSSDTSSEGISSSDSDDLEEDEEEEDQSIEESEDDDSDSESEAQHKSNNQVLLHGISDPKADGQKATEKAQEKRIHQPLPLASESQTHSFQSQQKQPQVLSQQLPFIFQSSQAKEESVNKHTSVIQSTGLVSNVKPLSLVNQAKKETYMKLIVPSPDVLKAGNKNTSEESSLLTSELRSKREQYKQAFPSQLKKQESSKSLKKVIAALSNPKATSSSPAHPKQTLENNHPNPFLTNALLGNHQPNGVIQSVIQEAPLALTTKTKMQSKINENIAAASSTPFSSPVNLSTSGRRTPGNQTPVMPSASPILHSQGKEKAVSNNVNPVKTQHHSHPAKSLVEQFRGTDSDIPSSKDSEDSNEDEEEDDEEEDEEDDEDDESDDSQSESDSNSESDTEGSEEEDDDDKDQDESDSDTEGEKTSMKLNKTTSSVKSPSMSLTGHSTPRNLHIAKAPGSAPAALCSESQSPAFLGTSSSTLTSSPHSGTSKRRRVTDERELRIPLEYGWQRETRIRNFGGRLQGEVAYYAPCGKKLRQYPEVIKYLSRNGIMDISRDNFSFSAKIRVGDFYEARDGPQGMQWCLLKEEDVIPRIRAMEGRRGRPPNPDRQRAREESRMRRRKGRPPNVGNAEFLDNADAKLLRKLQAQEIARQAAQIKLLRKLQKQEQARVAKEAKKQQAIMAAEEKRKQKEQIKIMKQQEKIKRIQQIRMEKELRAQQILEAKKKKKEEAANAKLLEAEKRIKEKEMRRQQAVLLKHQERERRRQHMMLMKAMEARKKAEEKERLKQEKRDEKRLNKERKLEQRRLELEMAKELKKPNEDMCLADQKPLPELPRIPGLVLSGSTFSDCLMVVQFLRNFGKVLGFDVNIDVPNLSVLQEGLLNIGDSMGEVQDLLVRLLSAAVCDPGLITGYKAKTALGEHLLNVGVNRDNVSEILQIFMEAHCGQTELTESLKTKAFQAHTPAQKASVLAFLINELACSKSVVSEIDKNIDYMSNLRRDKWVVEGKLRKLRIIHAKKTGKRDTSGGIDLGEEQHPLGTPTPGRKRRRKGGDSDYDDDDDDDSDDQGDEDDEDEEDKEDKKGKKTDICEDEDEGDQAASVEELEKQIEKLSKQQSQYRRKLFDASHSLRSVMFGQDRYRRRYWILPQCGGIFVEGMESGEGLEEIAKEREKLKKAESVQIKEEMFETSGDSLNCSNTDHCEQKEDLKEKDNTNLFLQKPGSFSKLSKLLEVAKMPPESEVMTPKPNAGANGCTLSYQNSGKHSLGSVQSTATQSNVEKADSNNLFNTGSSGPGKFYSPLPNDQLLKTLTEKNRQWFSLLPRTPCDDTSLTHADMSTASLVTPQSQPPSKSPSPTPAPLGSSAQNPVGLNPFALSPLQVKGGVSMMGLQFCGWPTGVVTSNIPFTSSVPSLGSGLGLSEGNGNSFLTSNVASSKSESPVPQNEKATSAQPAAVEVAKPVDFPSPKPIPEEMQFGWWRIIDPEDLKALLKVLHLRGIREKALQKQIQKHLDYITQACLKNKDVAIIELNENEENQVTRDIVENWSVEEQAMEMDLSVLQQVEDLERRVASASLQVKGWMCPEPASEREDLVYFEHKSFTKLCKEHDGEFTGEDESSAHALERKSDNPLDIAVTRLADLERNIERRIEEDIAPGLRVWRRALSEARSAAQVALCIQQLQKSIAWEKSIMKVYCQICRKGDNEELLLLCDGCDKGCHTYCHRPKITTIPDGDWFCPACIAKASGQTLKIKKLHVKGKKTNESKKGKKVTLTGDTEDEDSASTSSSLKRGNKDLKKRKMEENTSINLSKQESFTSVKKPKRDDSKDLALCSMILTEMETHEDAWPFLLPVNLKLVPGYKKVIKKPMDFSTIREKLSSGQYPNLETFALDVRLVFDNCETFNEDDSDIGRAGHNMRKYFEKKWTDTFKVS
(In general: qHTS replaces the single test concentration by a dilution series.)
Turning to `Cc1ccc(Cl)cc1N1CCN(S(=O)(=O)c2cc3[nH]c(=O)c(=O)[nH]c3cc2C)CC1`, the “activity change, negative = inhibition” value is -20.7%.

Consider `COc1ccc(C2=CC(c3ccccc3Cl)n3nc(-c4ccc(Cl)cc4)nc3N2)cc1` (stereo not drawn), for which the “activity change, negative = inhibition” value was -5.56%.

As to `CC(C)c1ccc(NC(=O)c2ccc(Cn3nc(N4CCN(c5ccccc5)CC4)ccc3=O)o2)cc1`, the Potency was 39.8 µM (active).

Consider `O=C(CN1CCN(c2ccc(F)cc2)CC1)Nc1ccccc1`, for which the “activity change, negative = inhibition” value is 6.8%.

Turning to `CN1C(=O)c2[nH]nc(-c3ccc(F)cc3)c2C1c1ccccn1` (stereo not drawn), the “activity change, negative = inhibition” value is 5.35%.

As to `O=C(Nc1ccccc1-c1ccccc1)c1ccccc1[N+](=O)[O-]`, the “activity change, negative = inhibition” value is -5.53%.

Regarding `COc1ccc(CNC(=O)Cc2ccc(-c3ccccc3)cc2)cc1OC`, the “activity change, negative = inhibition” value was -25%.

In the case of `CC1CCCN(c2csc3ccc(F)cc3c2=O)C1` (stereo not drawn), the “activity change, negative = inhibition” value is -14.5%.

For the compound `Cc1cc(C)nc(N/N=C/c2c(CO)cnc(C)c2O)n1`, the Potency was 79.4 µM (active).

On to `COc1cc(Cl)c(NC(=O)CC(C)S(=O)(=O)c2cc3c(cc2C)NC(=O)CO3)c(OC)c1` (stereo not drawn), for which the “activity change, negative = inhibition” value was -12.4%.

Consider `COc1ccc(NC(=O)CSc2nc3ncccc3[nH]2)c(OC)c1`, for which the “activity change, negative = inhibition” value was 19.4%.

Consider `N#Cc1ccc(CSc2nnc(-c3ccccn3)n2-c2ccc(Cl)cc2)cc1`, for which the Potency was 50.1 µM (active).

Turning to `COC(=O)c1ccccc1NC(=O)C(Cc1ccccc1)N1Cc2ccccc2C1=O` (stereo not drawn), the “activity change, negative = inhibition” value was -0.606%.

As for `COc1ccc(OC)c(CNC(=O)Cn2nc(C)c3c(C)n(-c4ccccc4)nc3c2=O)c1`, the “activity change, negative = inhibition” value is -15.4%.

Turning to `CCOc1ccc(-n2c(O)c(/C=N/Nc3nnc(C)c(=O)[nH]3)c3ccccc3c2=O)cc1`, the Potency was 12.6 µM (active).

With `CCOc1ccccc1N(CC)C(=O)c1cc2ccc3cccnc3c2[nH]1`, the “activity change, negative = inhibition” value was -0.472% [at 57.1 µM].

Turning to `COc1ccc(C(c2nnnn2Cc2cccs2)N2CCN(c3ccccc3)CC2)cc1OC` (stereo not drawn), the “activity change, negative = inhibition” value was -35.7%.

Turning to `O=c1cc(CSc2ncn[nH]2)[nH]c2ccc(F)cc12`, the “activity change, negative = inhibition” value is 5.18%.

For `CN(C)c1ccnc2sc3c(=O)n(Cc4ccccc4)cnc3c12`, the “activity change, negative = inhibition” value was 7.26%.

Regarding `CCOC(=O)/C(C#N)=C/c1ccc(N2CCN(Cc3ccccc3)CC2)cc1`, the “activity change, negative = inhibition” value is 32.5%.

With `O=C(c1ccc(CS(=O)(=O)c2ccccc2)o1)N1CCN(c2ccccc2)CC1`, the Potency is 56.2 µM (active).

Take `COc1ccc(CN2C(=O)C(NC(=O)c3cccc(C)c3)(C(F)(F)F)N=C2c2ccccc2)cc1` (stereo not drawn): the “activity change, negative = inhibition” value was -27.7%.

Consider `Cc1cs/c(=N\N=C\c2ccc(O)cc2)n1Cc1ccco1`, for which the Potency is 44.7 µM (active).

`Cc1ccc(C2c3[nH]c4ccccc4c3CCN2C(=O)c2cccc(C)c2)cc1` (stereo not drawn): the “activity change, negative = inhibition” value was -1.99%.

With `Cc1ccc(NC(=O)c2cc(S(=O)(=O)NCCC3=CCCCC3)ccc2F)cc1C`, the “activity change, negative = inhibition” value is -1.61%.

As for `CC(=O)c1nn(-c2ccc(OC(F)(F)F)cc2)nc1Nc1ccccc1`, the “activity change, negative = inhibition” value is -1.58%.

Consider `O=C(Cc1ccccc1)n1nc(-c2ccccc2)nc1NCc1ccco1`, for which the “activity change, negative = inhibition” value was 11.8%.

For `COc1ccc(C(=O)CCc2ccccc2O)c(OC)c1`, the “activity change, negative = inhibition” value is -6.81%.
